PubChem BioAssay (EPA / NIEHS)
Activity calls are given as the source filed them. The calls were made as follows: active = hit-call score of the fitted dose curve at least 0.9, where 1 is the maximum; inactive = score below 0.9.

What was measured:
Conditions in all cases: mRNA level, 48 h; actives raise or lower the signal
[1] = read-out: Bcl-2 (BID) gene, BID (gene 637); assay: LTEA_HepaRG_BID: Life Technologies and Expression Analysis (LTEA) Assay for Bcl-2 (BID) gene using HepaRG (AID 2283476)
Summary of the method: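 Gene expression by qRT-PCR in HepaRG cells after 48 h exposure, duplicate wells, eight half-log concentrations topping at 100 uM in 0.5% DMSO. Normalized to ACTB, GAPDH, POLR2A; bidirectional fitting relative to DMSO.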

[2] = read-out: Caspase-3 (Homo sapiens) (UniProt P42574); assay: LTEA_HepaRG_CASP3: Life Technologies and Expression Analysis (LTEA) Assay for cysteine-aspartic acid protease (CASP3) using HepaRG (AID 2283477)
Summary of the method: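 Read-out is CASP3 mRNA level by TaqMan qRT-PCR in human HepaRG cells after 48 h chemical exposure. Eight half-log concentrations topping at 100 uM were tested in 0.5% DMSO; gain or loss was fitted relative to DMSO.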

[3] = read-out: Cytochrome P450 (CYP24A1), CYP24A1 (gene 1591); assay: LTEA_HepaRG_CYP24A1: Life Technologies and Expression Analysis (LTEA) Assay for Cytochrome P450 (CYP24A1) using HepaRG (AID 2283478)
Summary of the method: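 HepaRG, 48 h chemical exposure, 8-pt half-log CRC from 100 uM, 0.5% DMSO vehicle, duplicates. Endpoint: CYP24A1 mRNA by Fluidigm TaqMan qRT-PCR, normalized ACTB/GAPDH/POLR2A; gain/loss fit vs DMSO.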

[4] = read-out: Cytochrome P450 (CYP1A2), CYP1A2 (gene 1544); assay: LTEA_HepaRG_CYP1A2: Life Technologies and Expression Analysis (LTEA) Assay for Cytochrome P450 (CYP1A2) using HepaRG (AID 2283479)
Summary of the method: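 CYP1A2 transcript induction or loss, quantified by Fluidigm qRT-PCR against three housekeeping genes, was fitted bidirectionally against 0.5% DMSO controls. Human HepaRG cells received eight half-log concentrations from 100 uM over 48 h.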

[5] = read-out: cysteine-aspartic acid protease (CASP8), CASP8 (gene 841); assay: LTEA_HepaRG_CASP8: Life Technologies and Expression Analysis (LTEA) Assay for cysteine-aspartic acid protease (CASP8) using HepaRG (AID 2283480)
Summary of the method: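 Differentiated human HepaRG cells, plated 48 h then switched to serum-free induction medium, were exposed in duplicate for 48 h to 8 half-log concentrations up to 100 uM in 0.5% DMSO. CASP8 mRNA was quantified by qRT-PCR, normalized to ACTB/GAPDH/POLR2A.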

[6] = read-out: Cytochrome P450 (CYP2B6), CYP2B6 (gene 1555); assay: LTEA_HepaRG_CYP2B6: Life Technologies and Expression Analysis (LTEA) Assay for Cytochrome P450 (CYP2B6) using HepaRG (AID 2283481)
Summary of the method: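 HepaRG cells plated 48 h, switched to serum-free induction medium, then dosed 48 h (8 points, half-log from 100 uM, 0.5% DMSO). RNA isolated; CYP2B6 expression measured by qRT-PCR; gain or loss fitted relative to DMSO.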

[7] = read-out: Cytochrome P450 2C19 (Homo sapiens) (UniProt P33261); assay: LTEA_HepaRG_CYP2C19: Life Technologies and Expression Analysis (LTEA) Assay for CYP2C19 using HepaRG (AID 2283482)
Summary of the method: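 Transcript levels of CYP2C19 were quantified by qRT-PCR after HepaRG cells were treated for 48 hours with test chemicals up to 100 uM (eight half-log concentrations, 0.5% DMSO vehicle). Gain or loss of signal was fitted relative to DMSO.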

[8] = read-out: CYP2C8 (gene 1558); assay: LTEA_HepaRG_CYP2C8: Life Technologies and Expression Analysis (LTEA) Assay for CYP2C8 using HepaRG (AID 2283483)
Summary of the method: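 Differentiated human HepaRG cells were exposed for 48 h in serum-free induction medium to eight half-log concentrations up to 100 uM in 0.5% DMSO, in duplicate. CYP2C8 mRNA was measured by TaqMan qRT-PCR, normalized to ACTB, GAPDH and POLR2A, and fitted bidirectionally against DMSO.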

[9] = read-out: CYP2E1 (gene 1571); assay: LTEA_HepaRG_CYP2E1: Life Technologies and Expression Analysis (LTEA) Assay for CYP2E1 using HepaRG (AID 2283485)
Summary of the method: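 HepaRG cells, plated 48 h, then exposed 48 h in serum-free induction medium to eight half-log concentrations from 100 uM in 0.5% DMSO, duplicate. CYP2E1 mRNA by qRT-PCR, normalized to ACTB/GAPDH/POLR2A; bidirectional fit versus DMSO.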

[10] = read-out: CYP4A11 (gene 1579); assay: LTEA_HepaRG_CYP4A11: Life Technologies and Expression Analysis (LTEA) Assay for CYP4A11 using HepaRG (AID 2283486)
Summary of the method: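 HepaRG, 48 h chem exposure, 8 conc (100 uM top, half-log), 0.5% DMSO vehicle; qRT-PCR readout, housekeeping-gene normalized; bidirectional curve fit vs DMSO baseline.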

[11] = read-out: Cytochrome P450 3A4 (Homo sapiens) (UniProt P08684); assay: LTEA_HepaRG_CYP3A4: Life Technologies and Expression Analysis (LTEA) Assay for CYP3A4 using HepaRG (AID 2283487)
Summary of the method: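 Differentiated HepaRG cells in serum-free induction medium exposed in duplicate for 48 h to 8 half-log concentrations up to 100 uM in 0.5% DMSO. CYP3A4 mRNA measured by qRT-PCR normalized to ACTB, GAPDH and POLR2A; bidirectional fit versus DMSO.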

[12] = read-out: DNA damage-inducible transcript 3 (DDIT3), DDIT3 (gene 1649); assay: LTEA_HepaRG_DDIT3: Life Technologies and Expression Analysis (LTEA) Assay for DNA damage-inducible transcript 3 (DDIT3) using HepaRG (AID 2283488)
Summary of the method: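 HepaRG cells, 48 h after plating, exposed 48 h in serum-free induction medium to 8 half-log concentrations up to 100 uM in 0.5% DMSO, in duplicate. DDIT3 mRNA measured by TaqMan qRT-PCR, normalized to ACTB, GAPDH and POLR2A. Fitted bidirectionally against DMSO.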

[13] = read-out: Pro-epidermal growth factor (Homo sapiens) (UniProt P01133); assay: LTEA_HepaRG_EGF: Life Technologies and Expression Analysis (LTEA) Assay for Epidermal growth factor (EGF) using HepaRG (AID 2283489)
Summary of the method: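 HepaRG, 48 h dosing, 100 uM top, half-log x8, 0.5% DMSO. Readout: TaqMan qRT-PCR (Fluidigm array), housekeeping-normalized. Gain or loss of signal fit vs DMSO.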

[14] = read-out: Early growth response protein 1 (EGR1) transcription factor, EGR1 (gene 1958); assay: LTEA_HepaRG_EGR1: Life Technologies and Expression Analysis (LTEA) Assay for Early growth response protein 1 (EGR1) transcription factor using HepaRG (AID 2283490)
Summary of the method: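 Differentiated human HepaRG cells in serum-free induction medium were exposed in duplicate for 48 h to eight concentrations (top 100 uM, half-log steps) in 0.5% DMSO. EGR1 mRNA was quantified by qRT-PCR, normalized to ACTB, GAPDH and POLR2A, and fitted bidirectionally versus DMSO.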

[15] = read-out: Ezrin (EZR), EZR (gene 7430); assay: LTEA_HepaRG_EZR: Life Technologies and Expression Analysis (LTEA) Assay for Ezrin (EZR) using HepaRG (AID 2283491)
Summary of the method: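 Differentiated human HepaRG cells, 48 h after plating, were exposed in serum-free induction medium for 48 hours to eight half-log concentrations up to 100 uM in 0.5% DMSO. EZR mRNA was measured by TaqMan qRT-PCR, normalized to ACTB, GAPDH and POLR2A, and fitted bidirectionally against DMSO.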

[16] = read-out: Cytochrome P450 3A7 (Homo sapiens) (UniProt P24462); assay: LTEA_HepaRG_CYP3A7: Life Technologies and Expression Analysis (LTEA) Assay for CYP3A7 using HepaRG (AID 2283492)
Summary of the method: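 Human HepaRG liver cells, 48 h post-plating, switched to serum-free induction medium and exposed in duplicate for 48 h. Dosing: 100 uM top, half-log dilutions, 8 points, 0.5% DMSO vehicle. Read-out: CYP3A7 mRNA, gain or loss fitted against DMSO baseline.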

[17] = read-out: CYP3A5 (gene 1577); assay: LTEA_HepaRG_CYP3A5: Life Technologies and Expression Analysis (LTEA) Assay for CYP3A5 using HepaRG (AID 2283493)
Summary of the method: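 HepaRG cells, plated 48 h then in serum-free induction medium, dosed in duplicate for 48 h with eight half-log concentrations up to 100 uM in 0.5% DMSO. Gene mRNA by Fluidigm TaqMan qRT-PCR, normalized to ACTB, GAPDH, POLR2A.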

[18] = read-out: Fatty Acid-Binding Protein 1 (FABP1), FABP1 (gene 2168); assay: LTEA_HepaRG_FABP1: Life Technologies and Expression Analysis (LTEA) Assay for Fatty Acid-Binding Protein 1 (FABP1) using HepaRG (AID 2283494)
Summary of the method: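 Differentiated human HepaRG cells were exposed in duplicate for 48 h in serum-free induction medium to 8-point half-log concentration series topping at 100 uM in 0.5% DMSO. FABP1 mRNA measured by TaqMan qRT-PCR, normalized to ACTB/GAPDH/POLR2A; bidirectional fit versus DMSO.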

[19] = read-out: CYP2C9 (gene 1559); assay: LTEA_HepaRG_CYP2C9: Life Technologies and Expression Analysis (LTEA) Assay for CYP2C9 using HepaRG (AID 2283484)
Summary of the method: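 Differentiated human HepaRG cells were exposed 48 h in serum-free induction medium to eight half-log concentrations up to 100 uM in 0.5% DMSO. CYP2C9 mRNA was measured by qRT-PCR, normalized to ACTB, GAPDH and POLR2A, and fitted bidirectionally against DMSO.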

[20] = read-out: Cytochrome P450 4A22 (Homo sapiens) (UniProt Q5TCH4); assay: LTEA_HepaRG_CYP4A22: Life Technologies and Expression Analysis (LTEA) Assay for Cytochrome P450 4A22 (CYP4A22) using HepaRG (AID 2283495)
Summary of the method: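 Readout is CYP4A22 transcript induction or loss, quantified by qRT-PCR and normalized to ACTB, GAPDH and POLR2A. Human HepaRG cells receive test chemicals for 48 h at eight half-log concentrations from 100 uM in 0.5% DMSO.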

Measured: AC50

Chain of Cytochrome P450 3A4 (Homo sapiens) (P08684 whole entry, looked up): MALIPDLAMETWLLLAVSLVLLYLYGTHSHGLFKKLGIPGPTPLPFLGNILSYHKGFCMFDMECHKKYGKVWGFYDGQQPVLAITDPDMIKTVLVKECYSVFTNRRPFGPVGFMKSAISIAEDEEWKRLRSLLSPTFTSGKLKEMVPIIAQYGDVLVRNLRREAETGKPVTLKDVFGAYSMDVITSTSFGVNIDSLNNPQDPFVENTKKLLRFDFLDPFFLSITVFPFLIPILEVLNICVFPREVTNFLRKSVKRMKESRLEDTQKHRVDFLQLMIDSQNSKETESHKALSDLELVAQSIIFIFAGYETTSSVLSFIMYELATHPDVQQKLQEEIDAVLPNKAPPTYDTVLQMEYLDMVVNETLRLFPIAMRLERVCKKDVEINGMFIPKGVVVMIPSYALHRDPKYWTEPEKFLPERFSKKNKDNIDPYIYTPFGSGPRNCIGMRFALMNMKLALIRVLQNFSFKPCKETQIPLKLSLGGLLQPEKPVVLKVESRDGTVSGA
Chain of Cytochrome P450 3A7 (Homo sapiens) (P24462 whole entry, looked up): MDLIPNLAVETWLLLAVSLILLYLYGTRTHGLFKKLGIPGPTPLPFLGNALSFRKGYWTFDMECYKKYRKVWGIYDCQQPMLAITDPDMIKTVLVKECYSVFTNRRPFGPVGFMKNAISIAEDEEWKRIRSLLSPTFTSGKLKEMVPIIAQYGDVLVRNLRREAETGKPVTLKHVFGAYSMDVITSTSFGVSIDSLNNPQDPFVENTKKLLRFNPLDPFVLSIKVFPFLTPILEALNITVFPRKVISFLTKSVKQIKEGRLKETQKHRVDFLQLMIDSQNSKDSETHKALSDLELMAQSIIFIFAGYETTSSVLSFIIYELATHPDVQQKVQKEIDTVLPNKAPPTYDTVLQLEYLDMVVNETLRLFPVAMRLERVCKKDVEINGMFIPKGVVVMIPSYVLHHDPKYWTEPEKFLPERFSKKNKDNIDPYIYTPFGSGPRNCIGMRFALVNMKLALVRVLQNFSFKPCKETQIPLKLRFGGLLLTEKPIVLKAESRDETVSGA
Chain of Caspase-3 (Homo sapiens) (P42574 whole entry, looked up): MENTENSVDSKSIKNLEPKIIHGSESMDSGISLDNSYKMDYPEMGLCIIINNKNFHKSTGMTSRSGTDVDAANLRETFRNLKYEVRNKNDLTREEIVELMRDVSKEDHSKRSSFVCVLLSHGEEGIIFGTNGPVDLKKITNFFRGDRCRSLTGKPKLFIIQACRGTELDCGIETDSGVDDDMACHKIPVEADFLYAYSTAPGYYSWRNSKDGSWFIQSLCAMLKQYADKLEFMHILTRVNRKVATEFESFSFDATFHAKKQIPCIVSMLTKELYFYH
Chain of Cytochrome P450 2C19 (Homo sapiens) (P33261 whole entry, looked up): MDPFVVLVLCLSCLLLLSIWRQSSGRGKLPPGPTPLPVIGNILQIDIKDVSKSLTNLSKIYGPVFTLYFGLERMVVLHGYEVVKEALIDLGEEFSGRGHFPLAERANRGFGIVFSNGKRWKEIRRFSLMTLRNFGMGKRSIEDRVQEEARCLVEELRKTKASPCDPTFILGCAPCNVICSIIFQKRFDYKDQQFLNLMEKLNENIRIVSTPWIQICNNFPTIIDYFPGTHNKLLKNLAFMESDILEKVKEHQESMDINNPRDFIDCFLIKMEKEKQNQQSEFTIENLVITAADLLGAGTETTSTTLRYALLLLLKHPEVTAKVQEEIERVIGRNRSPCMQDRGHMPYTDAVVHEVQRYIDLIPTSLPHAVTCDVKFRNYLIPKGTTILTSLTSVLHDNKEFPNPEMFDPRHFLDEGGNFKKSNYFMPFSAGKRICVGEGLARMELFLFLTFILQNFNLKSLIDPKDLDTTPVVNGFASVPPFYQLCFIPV

CCOP(=O)(SC(C)CC)N1CCSC1=O (centres undefined)
active: [6] 2.56 µM | [9] 19.1 µM | [10] 17 µM | [11] 16.1 µM | [18] 16.1 µM
inactive: [1] | [2] | [3] | [4] | [5] | [7] | [8] | [12] | [13] | [14] | [15] | [16] | [17]

CNc1cnn(-c2cccc(C(F)(F)F)c2)c(=O)c1Cl
inactive: [1] | [2] | [3] | [5] | [8] | [19] | [10] | [12] | [14] | [15] | [16] | [20]
active: [4] 6.1 µM | [6] 6.51 µM | [7] 21.6 µM | [9] 41.1 µM | [11] 31.5 µM | [13] 29.8 µM | [18] 26 µM

O=[N+]([O-])c1cc(C(F)(F)F)c(Cl)c([N+](=O)[O-])c1Nc1ncc(C(F)(F)F)cc1Cl
active: [4] 8.27 µM | [6] 13 µM | [7] 26 µM | [9] 13.1 µM | [10] 27.6 µM | [11] 30.2 µM | [14] 90.7 µM | [16] 23.1 µM | [17] 66.7 µM | [18] 16.4 µM | [20] 23.1 µM
inactive: [1] | [2] | [3] | [5] | [13] | [15]
